In the library only some 3.5% were active in any assay of this set; here they are far more common.
Pf apPOL inh: Pf-apPOL DNA polymerase inhibition; Recombinant Pf-apPOL, molecular beacon fluorescence, 1.5 h; inhibition, % at 10 µM; actives 0.25% (n = 210,000); AID 1794808
mHTT CaM bind: inhibitors of human mutant huntingtin-calmodulin interaction; actives 3.6% (n = 190,000); AlphaScreen His-mHTT/GST-CaM binding, luminescence; inhibition, % at 15 µM; P42858
Target sequence (P42858 whole entry, looked up, change not shown): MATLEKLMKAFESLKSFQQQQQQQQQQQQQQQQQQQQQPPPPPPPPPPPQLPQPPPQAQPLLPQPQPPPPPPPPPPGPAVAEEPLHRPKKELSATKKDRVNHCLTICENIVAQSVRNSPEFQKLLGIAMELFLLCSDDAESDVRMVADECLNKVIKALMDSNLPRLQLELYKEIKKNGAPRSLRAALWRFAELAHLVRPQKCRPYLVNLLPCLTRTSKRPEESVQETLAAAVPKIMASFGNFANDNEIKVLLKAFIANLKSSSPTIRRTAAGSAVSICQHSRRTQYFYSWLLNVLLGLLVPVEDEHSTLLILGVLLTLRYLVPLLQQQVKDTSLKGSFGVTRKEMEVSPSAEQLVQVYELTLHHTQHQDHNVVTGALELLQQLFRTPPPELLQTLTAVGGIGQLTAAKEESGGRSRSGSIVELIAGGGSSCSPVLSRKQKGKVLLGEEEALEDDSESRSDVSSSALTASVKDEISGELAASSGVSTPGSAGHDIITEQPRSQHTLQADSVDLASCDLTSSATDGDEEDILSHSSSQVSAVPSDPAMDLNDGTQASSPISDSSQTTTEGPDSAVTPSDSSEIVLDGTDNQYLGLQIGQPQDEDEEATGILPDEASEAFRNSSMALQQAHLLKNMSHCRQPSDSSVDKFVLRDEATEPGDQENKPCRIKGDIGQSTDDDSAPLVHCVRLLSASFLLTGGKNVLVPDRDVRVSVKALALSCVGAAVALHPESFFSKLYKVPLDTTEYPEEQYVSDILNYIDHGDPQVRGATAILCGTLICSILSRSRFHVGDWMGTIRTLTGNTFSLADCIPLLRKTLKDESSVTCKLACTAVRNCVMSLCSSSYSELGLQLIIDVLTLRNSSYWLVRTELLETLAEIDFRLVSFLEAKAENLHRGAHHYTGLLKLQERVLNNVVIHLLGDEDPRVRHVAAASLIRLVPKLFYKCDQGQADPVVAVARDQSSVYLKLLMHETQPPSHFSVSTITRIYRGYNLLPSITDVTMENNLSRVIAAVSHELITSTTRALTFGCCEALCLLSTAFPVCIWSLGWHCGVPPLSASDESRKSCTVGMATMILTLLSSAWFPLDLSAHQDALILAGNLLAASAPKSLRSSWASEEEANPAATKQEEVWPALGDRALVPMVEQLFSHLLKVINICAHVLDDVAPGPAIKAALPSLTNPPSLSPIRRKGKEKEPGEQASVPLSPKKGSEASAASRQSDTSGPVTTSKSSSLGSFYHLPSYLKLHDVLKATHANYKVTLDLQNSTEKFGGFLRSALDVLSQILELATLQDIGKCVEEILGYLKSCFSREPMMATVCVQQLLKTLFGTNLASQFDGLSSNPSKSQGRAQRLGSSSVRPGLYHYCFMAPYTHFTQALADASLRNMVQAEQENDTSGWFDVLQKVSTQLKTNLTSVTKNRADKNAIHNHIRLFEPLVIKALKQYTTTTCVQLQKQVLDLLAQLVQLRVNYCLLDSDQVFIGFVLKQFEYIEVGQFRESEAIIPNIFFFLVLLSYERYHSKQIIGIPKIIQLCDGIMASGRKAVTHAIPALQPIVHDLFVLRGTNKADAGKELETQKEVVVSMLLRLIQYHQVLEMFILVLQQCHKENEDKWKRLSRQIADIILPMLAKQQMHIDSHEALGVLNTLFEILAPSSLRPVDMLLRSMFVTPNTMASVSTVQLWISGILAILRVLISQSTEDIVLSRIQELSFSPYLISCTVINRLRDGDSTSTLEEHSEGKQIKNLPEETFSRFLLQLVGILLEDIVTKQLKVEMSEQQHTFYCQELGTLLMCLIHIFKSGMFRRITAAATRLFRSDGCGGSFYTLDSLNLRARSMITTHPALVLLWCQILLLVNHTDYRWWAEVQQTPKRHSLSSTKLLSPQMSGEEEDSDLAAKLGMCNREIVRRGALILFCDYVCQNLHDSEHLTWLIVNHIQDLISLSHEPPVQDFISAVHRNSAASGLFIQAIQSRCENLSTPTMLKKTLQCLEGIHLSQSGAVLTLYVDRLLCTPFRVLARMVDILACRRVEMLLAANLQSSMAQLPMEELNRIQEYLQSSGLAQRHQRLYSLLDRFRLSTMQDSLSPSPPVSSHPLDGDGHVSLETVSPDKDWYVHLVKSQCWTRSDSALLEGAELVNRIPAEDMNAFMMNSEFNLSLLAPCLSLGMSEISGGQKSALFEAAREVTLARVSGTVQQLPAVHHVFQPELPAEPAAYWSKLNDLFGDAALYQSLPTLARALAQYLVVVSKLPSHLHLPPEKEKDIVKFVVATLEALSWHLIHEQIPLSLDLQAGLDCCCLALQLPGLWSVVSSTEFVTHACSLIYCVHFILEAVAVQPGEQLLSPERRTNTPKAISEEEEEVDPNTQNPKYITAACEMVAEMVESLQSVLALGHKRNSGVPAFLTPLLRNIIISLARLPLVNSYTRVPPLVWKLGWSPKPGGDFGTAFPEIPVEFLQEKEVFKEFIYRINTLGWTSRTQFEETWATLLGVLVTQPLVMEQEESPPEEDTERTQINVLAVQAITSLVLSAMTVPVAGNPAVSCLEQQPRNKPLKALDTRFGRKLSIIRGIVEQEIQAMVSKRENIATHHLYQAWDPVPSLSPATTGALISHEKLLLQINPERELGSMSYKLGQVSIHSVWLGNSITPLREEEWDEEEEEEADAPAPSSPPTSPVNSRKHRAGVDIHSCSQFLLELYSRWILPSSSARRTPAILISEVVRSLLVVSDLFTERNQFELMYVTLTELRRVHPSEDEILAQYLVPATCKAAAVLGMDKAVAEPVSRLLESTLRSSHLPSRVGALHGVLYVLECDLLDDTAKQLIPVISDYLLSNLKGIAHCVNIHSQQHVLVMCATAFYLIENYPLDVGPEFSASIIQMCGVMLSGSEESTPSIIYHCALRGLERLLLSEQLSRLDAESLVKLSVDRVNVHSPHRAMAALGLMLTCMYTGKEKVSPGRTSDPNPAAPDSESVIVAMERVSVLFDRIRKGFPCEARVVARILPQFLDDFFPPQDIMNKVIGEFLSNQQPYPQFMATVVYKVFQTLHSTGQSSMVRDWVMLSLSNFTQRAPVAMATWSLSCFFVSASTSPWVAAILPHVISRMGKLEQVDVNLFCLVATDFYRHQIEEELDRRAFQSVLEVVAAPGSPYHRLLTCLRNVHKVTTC
Large screens that a line does not name were inactive. No stated cut-off is given here; in the data, active means inhibition above about 50%; inactive means the rest.

COc1ccc(C2(C(F)(F)F)N=C3Sc4cc(C)ccc4N3C(=O)N2)cc1 (centres undefined)	none
O=C(CN1C(=O)S/C(=C\c2c(Cl)cccc2Cl)C1=O)Nc1cc([N+](=O)[O-])ccc1O	mHTT CaM bind 61.0
CCC(=O)Nc1cccc(-c2noc(C3CCCN(C(=O)c4cc5ccccc5[nH]4)C3)n2)c1 (centres undefined)	mHTT CaM bind 59.1
CCOC(=O)Oc1cc2sc(=O)oc2cc1Br	none
Nc1ccc(-c2cc(-c3ccccc3)nc(-c3ccc(N)cc3)n2)cc1	none
COc1cccc(C2CC(c3cccc(Cl)c3)n3ncnc3N2)c1 (centres undefined)	none
CN(C1=CC(=O)c2ccccc2C1=O)c1ccccc1	mHTT CaM bind 60
O=C(Nc1ccc(Cl)cc1)C1CCN(c2cncnc2N2CCCC2)CC1	none
COC(=O)c1ccccc1Oc1ccncc1	none
COc1ccc(-c2ccc(/C=C3\Sc4ccccc4C3=O)o2)c([N+](=O)[O-])c1	mHTT CaM bind 51
COc1ccc(S(=O)(=O)NCCc2ccc(N3CCCC3)cc2)cc1OC	mHTT CaM bind 54
CCc1cccc2c3c([nH]c12)CCC(NC(=O)C(C)CC)C3 (centres undefined)	none
COc1cccc(C2CC(c3ccc(Cl)cc3Cl)Nc3nc(N)nn32)c1 (centres undefined)	mHTT CaM bind 51.7
CC[C@@H]1C(c2cccc(Cl)c2)=NN(c2ccccc2)[C@H]1C(=O)N1CCOC1=O	none
CCOc1ccc(Nc2nc(-c3c(C)nc4cc(C)ccn34)cs2)cc1	mHTT CaM bind 67.1
CCOc1cc(/C=C2/SC(=Nc3ccccc3)NC2=O)ccc1OC	none
CCOC(=O)c1cc(C)nn1C1CCN(C(=O)c2ccc(F)cc2F)CC1	none
Cc1cc(N=CN(C)C)n2c(nc3ccccc32)c1C#N	none (no result: mHTT CaM bind)
O=C(O)c1ccc([N+](=O)[O-])c2c1NCC1CC=CC21 (centres undefined)	none
CCN(CC)c1ccc(/C=C2\N=C(c3cccc([N+](=O)[O-])c3)OC2=O)cc1	none
Cc1noc(C)c1CC(=O)N1CCCn2cc(-c3ccccc3)nc21	mHTT CaM bind 53
Cc1cccc(CNC(=O)c2nn(C)c3c2CN(C(=O)CC2CCCC2)CC3)c1	mHTT CaM bind 55.1
CN(C)c1ncncc1N1CCC(C(=O)NCc2ccccn2)CC1	none
O=C(c1ccccc1C(F)(F)F)N1CCN(c2nc(CN3CCCCC3)cs2)CC1	none
Cc1ccc(NC2(c3ccccc3)C(=O)c3ccccc3C2=O)cc1	none
Cc1cccc(C2CC(c3ccc(F)cc3)Nc3nc(N)nn32)c1 (centres undefined)	none
CCN(C(=O)c1ccc2[nH]c3c(c2c1)CN(C(C)=O)CC3)c1cccc(C)c1	mHTT CaM bind 84.2
COc1cc(-n2cnnn2)cc(S(=O)(=O)c2ccc(Cl)cc2)c1	none (no result: Pf apPOL inh)
O=[N+]([O-])c1cc(NC2CC(O)C(O)CO2)cc(Sc2ccccc2)c1 (centres undefined)	none
Cc1cc(C)c2ccc(C=O)nc2c1O	mHTT CaM bind 69
CCc1ccc(C2(O)CC(C(F)(F)F)=NN2C(=O)c2cccc(Br)c2)cc1 (centres undefined)	none
COc1cc(/C=C2\Sc3ccccc3C2=O)cc(I)c1O	mHTT CaM bind 74
CC(=O)NC1=NC(=O)/C(=C/c2c(Cl)cccc2Cl)S1	none
COc1cccc(CNC(=O)CN2CCN(C(=O)Nc3ccc(F)cc3)CC2=O)c1	none
O=C(c1ccc([N+](=O)[O-])cc1)N1N=C(c2ccncc2)CC1(O)C(F)(F)F (centres undefined)	Pf apPOL inh 83
COc1cc(/C=C2\Sc3ccccc3C2=O)cc2sc(=O)oc12	none
Cc1cc(C)cc(C(=O)NCc2[nH]nc3ccccc23)c1	none
CC(C)CNC(=O)c1nc(-c2ccc(Cl)cc2)n2c1CCCCC2	none
Clc1ccc(-n2nnnc2C=CN2CCN(c3cccc(Cl)c3)CC2)cc1	none (no result: mHTT CaM bind)
Cc1ccc(C(=O)N2CCCC2c2ccccc2C)cc1 (centres undefined)	none
COc1cc(/C=C2\C(=O)NC(=O)N(c3ccc(C)cc3)C2=O)cc([N+](=O)[O-])c1O	none
O=C(O)CN1C(=O)C(=O)C(=C(O)c2ccc(Cl)cc2)C1c1ccccc1[N+](=O)[O-] (centres undefined)	none
Cc1oc2c3c(ccc2c(=O)c1-c1ccc(Cl)cc1)OCN(CC1CCCO1)C3 (centres undefined)	none
Cc1ccnc(NC(=O)C2CCCC2)c1	none
CCOc1ccc(NC2=CC(=NS(=O)(=O)c3ccccc3)c3ccccc3C2=O)cc1	mHTT CaM bind 66.0
CS(=O)(=NC(=O)Nc1ccccc1)c1cccs1 (centres undefined)	none (no result: mHTT CaM bind)
O=C(Cc1ccccc1Cl)Nc1nnc(C2CC(=O)N(c3ccccc3)C2)o1 (centres undefined)	mHTT CaM bind 51
COc1ccc(OC)c(CNC(=O)c2cn3c(n2)CCCC3)c1	none
COc1ccc2[nH]cc(CCN3CC(C(=O)Nc4nnc(C(C)(C)C)s4)CC3=O)c2c1 (centres undefined)	none
COc1ccc(NC(=O)C2CC2)cc1OC	none
Cc1ccc(C(=O)N2Cc3ccccc3CC2C(=O)O)cc1 (centres undefined)	mHTT CaM bind 53
Cc1ccc(C2CC(C(F)(F)F)n3ncc(C(=O)NCCCn4ccnc4)c3N2)cc1 (centres undefined)	none
O=C(Nc1nnc(-c2cccnc2)s1)c1ccccc1[N+](=O)[O-]	none
C=CCOc1ccccc1/C=C1/C(=O)N(c2ccc(Cl)c(Cl)c2)N=C1C	none
O=C1c2ccccc2C(=O)c2c1cc(S(=O)(=O)O)c(O)c2O	mHTT CaM bind 52.0 (no result: Pf apPOL inh)
COc1ccc(Cl)cc1C1=N/C(=C/C(Cl)=C/c2ccccc2)C(=O)O1	none
COc1cc(Cl)ccc1Nc1ncc(C(=O)N2CCN(c3ccccn3)CC2)c2ccccc12	none
Cc1cc(C(=O)Nc2cccc(NC(=O)c3ccc(Cl)cc3Cl)c2)ccc1[N+](=O)[O-]	none
O=C1C=CC(=O)N1c1ccc(-c2nc3ccccc3o2)cc1	mHTT CaM bind 53
COc1ccc(C2CC(=O)C3=C(C2)Nc2ccccc2NC3c2ccc(C)s2)cc1OC (centres undefined)	none
N#Cc1cnoc1N1CCOCC1	none (no result: Pf apPOL inh)
Clc1ccc(CN2CCCN(Cc3ccc(Cl)cc3)C2c2cccnc2)cc1	none (no result: mHTT CaM bind)
CCOC1=NC2Nc3ccc(Cl)cc3N(C)C2C1c1ccc([N+](=O)[O-])cc1 (centres undefined)	mHTT CaM bind 54
Cc1ccc(NC(=O)c2ccc(NCCN)c([N+](=O)[O-])c2)cc1Cl	mHTT CaM bind 54
Cc1ccc(C2=N/C(=C\c3ccccc3Br)C(=O)O2)cc1[N+](=O)[O-]	none
Cc1cccc(CNC(=O)c2nn(C)c3c2CN(C(=O)c2cccc(F)c2)CC3)c1	mHTT CaM bind 71
COc1ccc2c(c1)N1CCN(Cc3ccc(F)cc3)CC1C(C(=O)NC1CC1)C2 (centres undefined)	mHTT CaM bind 93
CC1=NN(C(=O)c2ccc(Cl)cc2)C(O)(c2cccc([N+](=O)[O-])c2)C1 (centres undefined)	none
CC1C(=O)N(Cc2cn(Cc3ccco3)nn2)CCS(=O)(=O)N1Cc1ccc(-c2ccc(F)cc2Cl)cc1 (centres undefined)	mHTT CaM bind 81.0
COC(=O)c1ccccc1NC(=O)C1CCCN(C(=O)c2ccccc2F)C1 (centres undefined)	none
Cc1ccc(-c2c(C#N)c(SCC(=O)c3ccc(O)c(O)c3)nc3c2CCCC3)o1	mHTT CaM bind 69
O=C(NCc1cccc(Br)c1)c1ccc2ncnc(N3CCCC3)c2c1	none
N#CC1=C(N)OC2=C(C(=O)CC(c3ccccc3)C2)C1c1ccc(Cl)cc1Cl (centres undefined)	mHTT CaM bind 69
CCOC(=O)C1CCc2sc(NC(=O)c3n[nH]c4ccccc34)nc21 (centres undefined)	mHTT CaM bind 98

Screening results from PubChem.
